In ChEMBL document CHEMBL1961873, “Compounds: GSK PKIS; Assays: Nanosyn kinase panel” (2012) one finds inhibition data, which are given here for 9 molecules.

Assay [1] has as its target Sphingosine kinase 1 (Homo sapiens) (UniProt Q9NYA1). To be noted: at 1 µM.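 Further: mean SPHK1 inhibition value reported from the GSK PKIS kinase panel screen.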
Assay [2] has as its target T1, Sphingosine kinase 2 (Homo sapiens) (UniProt Q9NRA0).
T1 sequence (whole entry): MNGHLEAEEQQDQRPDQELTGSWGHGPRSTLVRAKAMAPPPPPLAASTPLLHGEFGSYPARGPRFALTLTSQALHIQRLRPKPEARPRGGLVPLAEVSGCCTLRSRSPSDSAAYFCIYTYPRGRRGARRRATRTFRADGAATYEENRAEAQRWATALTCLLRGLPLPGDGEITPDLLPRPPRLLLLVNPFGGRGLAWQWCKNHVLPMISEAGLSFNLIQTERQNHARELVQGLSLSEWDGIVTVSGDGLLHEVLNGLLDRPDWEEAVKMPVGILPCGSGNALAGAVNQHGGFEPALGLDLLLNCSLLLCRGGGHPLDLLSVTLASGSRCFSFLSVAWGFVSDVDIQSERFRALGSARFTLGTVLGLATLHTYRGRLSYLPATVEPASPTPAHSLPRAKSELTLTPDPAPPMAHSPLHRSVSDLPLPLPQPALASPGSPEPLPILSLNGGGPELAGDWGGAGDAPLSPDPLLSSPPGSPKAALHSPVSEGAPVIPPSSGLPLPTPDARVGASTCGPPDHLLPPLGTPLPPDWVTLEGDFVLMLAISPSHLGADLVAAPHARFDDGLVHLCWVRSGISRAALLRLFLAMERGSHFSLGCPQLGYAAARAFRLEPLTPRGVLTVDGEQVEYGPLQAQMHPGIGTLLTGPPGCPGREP
The conditions noted are these: at 0.1 µM.

The target of assay [3] is T1, Sphingosine kinase 2 (Homo sapiens). To be noted: at 1 µM.
The target in assay [4] is Casein kinase II subunit alpha (Homo sapiens) (UniProt P68400). To be noted: at 0.1 µM.
Casein kinase II subunit alpha (Homo sapiens), sequence (P68400 whole entry, looked up): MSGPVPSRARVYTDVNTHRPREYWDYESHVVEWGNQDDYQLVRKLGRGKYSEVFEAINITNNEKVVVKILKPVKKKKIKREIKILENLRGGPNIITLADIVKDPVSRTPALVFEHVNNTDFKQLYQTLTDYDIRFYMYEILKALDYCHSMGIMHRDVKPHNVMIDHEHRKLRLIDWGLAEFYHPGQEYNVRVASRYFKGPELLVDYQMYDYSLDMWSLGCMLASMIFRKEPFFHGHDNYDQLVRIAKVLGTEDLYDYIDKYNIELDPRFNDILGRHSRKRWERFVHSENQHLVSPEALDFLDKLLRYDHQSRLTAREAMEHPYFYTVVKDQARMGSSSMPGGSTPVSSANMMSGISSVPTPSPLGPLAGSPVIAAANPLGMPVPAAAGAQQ
For assay [5] the target is unchanged. The conditions noted are these: at 1 µM.
The target in assay [6] is T2, Inhibitor of nuclear factor kappa-B kinase subunit alpha (Homo sapiens) (UniProt O15111).
T2 sequence (whole entry): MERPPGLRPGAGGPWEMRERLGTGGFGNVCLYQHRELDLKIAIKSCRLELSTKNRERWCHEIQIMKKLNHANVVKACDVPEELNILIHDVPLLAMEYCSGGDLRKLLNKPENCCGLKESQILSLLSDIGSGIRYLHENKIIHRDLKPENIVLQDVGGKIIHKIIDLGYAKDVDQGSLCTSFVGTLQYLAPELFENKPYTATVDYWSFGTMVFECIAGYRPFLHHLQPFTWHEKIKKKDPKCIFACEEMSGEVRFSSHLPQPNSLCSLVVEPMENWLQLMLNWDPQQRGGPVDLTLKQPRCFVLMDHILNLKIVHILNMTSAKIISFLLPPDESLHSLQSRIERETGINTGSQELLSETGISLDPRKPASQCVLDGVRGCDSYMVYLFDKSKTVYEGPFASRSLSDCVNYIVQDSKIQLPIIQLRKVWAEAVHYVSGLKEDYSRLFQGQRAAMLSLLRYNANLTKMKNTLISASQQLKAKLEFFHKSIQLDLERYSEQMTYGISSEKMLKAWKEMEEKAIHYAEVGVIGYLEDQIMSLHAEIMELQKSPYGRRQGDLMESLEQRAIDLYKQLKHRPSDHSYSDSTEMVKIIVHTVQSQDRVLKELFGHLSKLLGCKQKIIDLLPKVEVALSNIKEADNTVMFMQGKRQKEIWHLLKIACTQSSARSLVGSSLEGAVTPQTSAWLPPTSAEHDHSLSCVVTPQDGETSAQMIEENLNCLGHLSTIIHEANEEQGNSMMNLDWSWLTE
The conditions noted are these: at 0.1 µM.

Assay [7] concerns the target T2, Inhibitor of nuclear factor kappa-B kinase subunit alpha (Homo sapiens). To be noted: at 1 µM.
The target in assay [8] is T3, Inhibitor of nuclear factor kappa-B kinase subunit beta (Homo sapiens) (UniProt O14920).
T3 sequence (whole entry): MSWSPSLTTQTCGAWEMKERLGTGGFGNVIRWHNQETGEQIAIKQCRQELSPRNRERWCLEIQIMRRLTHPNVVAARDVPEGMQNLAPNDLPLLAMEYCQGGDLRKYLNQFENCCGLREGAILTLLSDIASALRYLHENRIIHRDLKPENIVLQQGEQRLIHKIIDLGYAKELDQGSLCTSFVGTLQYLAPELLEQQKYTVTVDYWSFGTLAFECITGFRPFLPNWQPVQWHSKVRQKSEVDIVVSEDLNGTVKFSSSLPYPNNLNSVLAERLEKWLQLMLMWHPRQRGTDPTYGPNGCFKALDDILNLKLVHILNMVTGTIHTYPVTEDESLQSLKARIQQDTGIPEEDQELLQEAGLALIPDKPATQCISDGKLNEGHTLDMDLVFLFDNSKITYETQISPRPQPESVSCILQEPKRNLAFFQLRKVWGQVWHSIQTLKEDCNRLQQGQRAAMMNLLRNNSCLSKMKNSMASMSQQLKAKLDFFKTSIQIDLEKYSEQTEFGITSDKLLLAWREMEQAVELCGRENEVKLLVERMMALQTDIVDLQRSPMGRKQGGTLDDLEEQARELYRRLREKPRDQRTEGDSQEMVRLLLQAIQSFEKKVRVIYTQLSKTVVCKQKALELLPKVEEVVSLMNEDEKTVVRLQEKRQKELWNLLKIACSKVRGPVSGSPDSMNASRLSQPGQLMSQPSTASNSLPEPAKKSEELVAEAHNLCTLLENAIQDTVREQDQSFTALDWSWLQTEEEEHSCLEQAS
The conditions noted are these: at 0.1 µM.

Assay [9] deals with T3, Inhibitor of nuclear factor kappa-B kinase subunit beta (Homo sapiens). To be noted: at 1 µM.
Assay [10] has as its target T4, Inhibitor of nuclear factor kappa-B kinase subunit epsilon (Homo sapiens) (UniProt Q14164).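 Further: mean inhibition of IKKε reported, from the GSK PKIS dataset.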
T4 sequence (whole entry): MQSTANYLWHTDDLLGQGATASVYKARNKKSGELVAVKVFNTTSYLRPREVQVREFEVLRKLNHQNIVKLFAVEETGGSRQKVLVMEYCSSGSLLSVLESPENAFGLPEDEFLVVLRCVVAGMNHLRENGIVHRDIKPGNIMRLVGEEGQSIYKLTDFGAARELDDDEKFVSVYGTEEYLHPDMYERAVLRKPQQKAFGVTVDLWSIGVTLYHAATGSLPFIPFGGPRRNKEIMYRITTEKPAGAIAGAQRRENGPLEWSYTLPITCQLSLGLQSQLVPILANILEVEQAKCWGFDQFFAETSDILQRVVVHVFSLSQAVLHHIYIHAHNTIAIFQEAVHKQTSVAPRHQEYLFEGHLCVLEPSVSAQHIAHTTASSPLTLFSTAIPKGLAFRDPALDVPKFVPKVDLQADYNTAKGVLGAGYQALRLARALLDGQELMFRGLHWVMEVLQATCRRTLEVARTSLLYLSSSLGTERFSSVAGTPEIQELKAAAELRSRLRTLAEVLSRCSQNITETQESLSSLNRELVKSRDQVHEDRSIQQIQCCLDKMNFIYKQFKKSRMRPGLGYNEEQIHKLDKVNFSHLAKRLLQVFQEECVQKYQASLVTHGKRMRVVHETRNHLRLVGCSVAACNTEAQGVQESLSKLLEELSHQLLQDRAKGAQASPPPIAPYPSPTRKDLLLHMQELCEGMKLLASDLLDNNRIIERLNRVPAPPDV
To be noted: at 0.1 µM.

Sphingosine kinase 1 (Homo sapiens), sequence (Q9NYA1 whole entry): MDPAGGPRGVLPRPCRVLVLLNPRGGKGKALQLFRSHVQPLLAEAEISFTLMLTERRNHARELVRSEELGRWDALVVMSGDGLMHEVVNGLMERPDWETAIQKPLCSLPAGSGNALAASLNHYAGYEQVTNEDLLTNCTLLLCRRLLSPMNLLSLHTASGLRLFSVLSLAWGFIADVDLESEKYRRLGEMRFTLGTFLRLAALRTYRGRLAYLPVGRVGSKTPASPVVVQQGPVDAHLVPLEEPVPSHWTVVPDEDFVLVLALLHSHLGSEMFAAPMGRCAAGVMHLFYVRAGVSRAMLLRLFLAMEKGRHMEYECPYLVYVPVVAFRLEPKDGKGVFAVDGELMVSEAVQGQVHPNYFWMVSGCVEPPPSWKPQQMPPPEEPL

By inhibition is commonly meant the relative decrease from the control value, in per cent. Regarding `CCn1c(-c2nonc2N)nc2c(C#CC(C)(C)O)nc(OC[C@H](N)c3ccccc3)cc21`, the inhibition in assay [1] is 0.93%; in assay [2], -0.49%; in assay [3] it was 0%; in [4], 1.82%; in assay [5], 4.54%; in [6] it was 3.2%. Besides, the inhibition in assay [7] was 2.58%; in assay [8], 1.71%; in assay [9], 4.92%; in [10], 8.21%.

In the case of `CN1CCC(n2cnc(-c3ccc(F)cc3)c2-c2ccnc(N)n2)CC1`, the inhibition in assay [1] is -3.49%; in [2] it was 0%; in [3], -1.67%; in [4] it was 8.38%; in assay [5], 42.7%; in assay [6], 1.97%. Also, the inhibition is 6.98% in assay [7], 4.41% in [8], 4.02% in assay [9] and 3.07% in [10].

As for `CCn1c(-c2nonc2N)nc2c(C#CC(C)(C)O)ncc(OC3CCNCC3)c21`, the inhibition in assay [1] was 4.1%; in [2], -2.62%; in assay [3], 0.82%; in [4] it was 5.58%; in assay [5], 2.13%; in assay [6] it was 3.92%. The inhibition came out at 0.96% in [7], 4.3% in assay [8], 5.45% in assay [9] and 79.5% in assay [10].

`CCNC(=O)O[C@H]1CN[C@H](C#Cc2cc3ncnc(Nc4ccc(OCc5cccc(F)c5)c(Cl)c4)c3s2)C1`: the inhibition was -0.72% in [1]; 0.52% in assay [2]; -3.06% in assay [3]; 0.94% in assay [4]; -1.06% in [5]; 2.78% in [6]. Further, the inhibition in assay [7] is -6.68%; in assay [8], 3.34%; in assay [9], 1.97%; in assay [10] it was 2.87%.

Consider `COc1ccc(-c2nn3ncccc3c2-c2ccnc(Nc3ccc4c(c3)OCCO4)n2)cc1`, for which the inhibition in assay [1] is -0.22%; in [2] it was -0.07%; in assay [3] it was 0.39%; in assay [4], 7.89%; in [5], 3.92%; in assay [6] it was 6.88%. For the same molecule, the inhibition in [7] came to 1.71%; in [8] it was 3.03%; in assay [9] it was 1.7%; in [10], 1.54%.

Turning to `Nc1nc(-c2ccc(F)cc2)c(-c2ccc3ncccc3n2)s1`, the inhibition is -1.38% in assay [1]; -1.13% in assay [2]; -1.05% in [3]; 6.47% in assay [4]; 13% in [5]; 2.92% in [6]. In addition, the inhibition in [7] was found to be 5.46%; in [8], 5.24%; in assay [9], 4.99%; in [10], 6.57%.

Consider `[O-][S+]1CCN(Cc2ccc(-c3ccc4ncnc(Nc5ccc(OCc6cccc(F)c6)c(Cl)c5)c4c3)o2)CC1`, for which the inhibition was determined as 1.32% in assay [1]; 4.71% in assay [2]; 0.73% in [3]; 12.8% in assay [4]; 4.15% in assay [5]; 8.15% in assay [6]. Besides, the inhibition worked out at 9.46% in assay [7], 9.09% in [8], 7.58% in assay [9] and 11.3% in [10].

With `COc1cc2c(cc1Nc1nc(Nc3ccsc3C(N)=O)c3cc[nH]c3n1)N(C(=O)CN(C)C)CCC2(C)C`, the inhibition is 1.56% in assay [1]; -0.3% in [2]; -2.8% in assay [3]; 39.4% in assay [4]; 75.3% in assay [5]; 5.27% in assay [6]. Further, the inhibition turned out to be 0.27% in assay [7], 8.68% in assay [8], 6.07% in assay [9] and 10.8% in assay [10].

Regarding `COc1cc(N2CCN(C(C)C)CC2)ccc1Nc1nc(Nc2ccc(F)cc2C(N)=O)c2cc[nH]c2n1`, the inhibition was 0.04% in assay [1]; -0.73% in [2]; -1.03% in assay [3]; 15.7% in [4]; 54.7% in [5]; 0.45% in assay [6]. Moreover, the inhibition in assay [7] is -0.19%; in assay [8] it was 2.59%; in assay [9] it was 3.32%; in assay [10] it was 0.77%.
